Data from the supplement of paper PMC10338343.
± gives the standard deviation.

Assays:
[1] = tested on: MILI (PIWIL2) piRISC loaded with piRNA #1 (26 nt); assay: pre-steady-state target cleavage rate (min^-1); guide: piRNA #1 5'p-UGAGGUAGUAGGUUGUAUAGUAUCCA; higher = faster piRNA-guided slicing of the target; details: auxiliary factor: 500 nM mouse GTSF1;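 note: 1 nM active piRISC with 0.1 nM target library at 33 °C single turnover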
Method in brief: (§1)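 At 33 °C in HEPES–potassium acetate buffer, a transcribed, DNA-blocked target RNA library […] was exposed for 0–8 or 0–960 min to 1 nM active affinity-purified piRISC carrying a single synthetic guide, with or without 500 nM GTSF1 partner protein. Uncleaved targets were sequenced and normalised to depth and to weakly complementary targets. With three trials pooled and k3 capped at 0.0001 min^-1, a burst-and-steady-state fit produced the pre-steady-state cleavage rate.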

[2] = tested on: EfPiwi piRISC loaded with piRNA #1 (26 nt); assay: pre-steady-state target cleavage rate (min^-1); auxiliary factor: 500 nM Ephydatia muelleri Gtsf1; guide: piRNA #1 5'p-UGAGGUAGUAGGUUGUAUAGUAUCCA; MIWI and MILI are mouse PIWI proteins and EfPiwi is from a freshwater sponge; tags in brackets are library labels; higher = faster piRNA-guided slicing of the target
Method in brief: as §1

Sequence	pre-steady-state target cleavage rate [1]	pre-steady-state target cleavage rate [2]
GGAGACGAUACUAAACAACCUACUUCCUCA	0.0843 ± 0.021	0.00245 ± 0.0022
GGAGUGGAUACUAUACGACCUACUACCUCA	0.135 ± 0.0095	0.0922 ± 0.036
GGAGUGGAUACUGUACAACCUACUACCUCA	0.178 ± 0.0077	0.109 ± 0.039
GGAGACGAUACUAUCACAACCUACUACCUCA	0.221 ± 0.017	0.0153 ± 0.0062
GGAGACCACACUAUACAACCUACUACCUCA	0.221 ± 0.042	0.0344 ± 0.015
GGAGACGAUACUAUACCACCUACUACCUCA	0.168 ± 0.015	0.0106 ± 0.0037
GGAGACCAUACUAUACAUCCAACUACCUCA	0.00924 ± 0.0032	0.00245 ± 0.0022
GGAGACGCUACUAUACAACCUACUACCUCA	0.228 ± 0.019	0.163 ± 0.051
GGAGAGGAUACUUACAACCUACUACCUCA	0.125 ± 0.012	0.00543 ± 0.0036
GGAGAGGAUUGAAUACAACCUACUACCUCA	0.0664 ± 0.0088	0.00721 ± 0.0044
GGAGACCAAACUUUACAACCUACUACCUCA	0.137 ± 0.034	0.011 ± 0.0057
GGAGACCUAACUAUACAACGUACUACGUCA	0.00454 ± 0.0043	0.00291 ± 0.0026
GGAGUCGAUACUAUACAACCUACAACCUCA	0.0405 ± 0.0054	0.00324 ± 0.0017
GGAGUGCUAACUAUACAACCUACUACCUCA	0.128 ± 0.015	0.0117 ± 0.0053
GGAGACCAUACUAUACAACCUACUAGCUGA	0.0115 ± 0.0056	0.00669 ± 0.0037
GGAGAGGAUACUAUACAACGUACUACGUCA	0.0115 ± 0.0029	0.00349 ± 0.0018
GGAGUGGAUACUAUACAACCUCCUACCUCA	0.0339 ± 0.0035	0.0053 ± 0.0019
GGAGACCUAUGAAUACAACCUACUACCUCU [g2:g18:cont:t1U]	0.0139 ± 0.0044	0.688 ± 0.25
GGAGACCUAACUAUACAACCUACUACCGUCA	0.15 ± 0.034	0.0162 ± 0.0091
GGAGACGAUACUAUUCAACCUACUACCUGA	0.105 ± 0.017	0.00421 ± 0.0019

Sequence	pre-steady-state target cleavage rate [1]	pre-steady-state target cleavage rate [2]
GGAGAGGAUACUAUACAACCAACUACCUCA	0.00747 ± 0.0023	0.00561 ± 0.002
GGAGACCAUACUAUACAAGCUACUACCUCA	0.253 ± 0.02	0.00377 ± 0.0015
GGAGACGAUACUAUACAUCCUACUUCCUCA	0.157 ± 0.028	0.00415 ± 0.0023
GGAGUGGAUACUAUACAACCUACUACGACA	0.0497 ± 0.008	0.00539 ± 0.0025
GGAGACCUAACUAUACAACCUACUACCAGA	0.124 ± 0.035	0.00445 ± 0.0031
GGAGAGGAUACUAUACUAGCUACUACCUCA	0.113 ± 0.011	0.00387 ± 0.0029
GGAGACCAUACUAUACAACCUACUACCUUA	0.22 ± 0.024	0.0127 ± 0.0048
GGAGAGCAUACUAUACUACCUACUACCUCA	0.195 ± 0.016	0.00584 ± 0.0027
GGAGAGGAAACUAUACAACCUACUACGUCA	0.034 ± 0.011	0.00364 ± 0.0025
GGAGACCUUACUAUACAACCUACUAACCUCA	0.178 ± 0.018	0.00393 ± 0.0038
GGAGACCUUACUAUACAUCCUACUACCACA	0.246 ± 0.02	0.0038 ± 0.0032
GGAGAGGAUACAAUACAACCUACUACGUCA	0.0443 ± 0.0068	0.00333 ± 0.0019
GGAGACCAUACUAUACAUCCUACAACCUCA	0.208 ± 0.019	0.00248 ± 0.0024
GGAGACCUAUCUAUACAACCUACUACCUCA [g2:g20:cont:t1A]	0.11 ± 0.018	0.0119 ± 0.0046
GGAGACGAAUGUAUACAACCUACUACCUCA	0.124 ± 0.011	0.00736 ± 0.0043
GGAGACCAAACUAUACAACGUACUACCUCA	0.0124 ± 0.0071	0.00528 ± 0.0034
GGAGUGGUACUAUACAACCUACUACCUCA	0.148 ± 0.0098	0.00812 ± 0.0044
GGAGUGGACACUAUACAACCUACUACCUCA	0.241 ± 0.025	0.115 ± 0.041
GGAGACGAUACUAUACAACGAACUACCUCA	0.00414 ± 0.0015	0.00251 ± 0.0024
GGAGAGGAAUGUAUACAACCUACUACCUCA	0.0539 ± 0.0062	0.0061 ± 0.0042

Sequence	pre-steady-state target cleavage rate [1]	pre-steady-state target cleavage rate [2]
GGAGUGGAUACUAUACAACGUAGUACCUCA	0.0167 ± 0.0028	0.00292 ± 0.0011
GGAGACGAUACUCUACAACCUACUACCUCA	0.176 ± 0.012	0.00744 ± 0.0035
GGAGUGGAUACUAUACAAGCUACUUCCUCA	0.0765 ± 0.0095	0.00402 ± 0.0022
GGAGUGGAUACCAUACAACCUACUACCUCA	0.231 ± 0.02	0.157 ± 0.051
GGAGACGAUACUAUUCUACCUACUACCUCA	0.173 ± 0.012	0.00416 ± 0.0035
GGAGACCUAACUAUAACAACCUACUACCUCA	0.0743 ± 0.018	0.00912 ± 0.005
GGAGAGGUUACUUUACAACCUACUACCUCA	0.175 ± 0.01	0.00375 ± 0.0031
GGAGACCUAUGAUAACAACCUACUACGCUCA	0.00466 ± 0.0023	< 0.0001
GGAGACCAAUACUAUACAACCUACUACCUCA	0.193 ± 0.021	0.5 ± 0.18
GGAGAGGACACUAUACAACCUACUACCUCA	0.185 ± 0.016	0.0224 ± 0.0085
GGAGACCAUUCUAUACAUCCUACUACCUCA	0.235 ± 0.019	0.00435 ± 0.0029
GGAGACCAUACUAUAGAACCUACUACGUCA	0.0697 ± 0.013	0.00374 ± 0.0034
GGAGACCAUACUAUACAACCUCCUACCUCA	0.0492 ± 0.0088	0.00434 ± 0.0015
GGAGACGAUACUAUACAACCUCUACCUCA	0.0213 ± 0.0044	0.00608 ± 0.0025
GGAGAGGAUACUAUACAUCCUACUACCACA	0.0843 ± 0.016	0.00374 ± 0.0014
GGAGAGGAAUCUAUACAACCUACUACCUCA	0.199 ± 0.015	0.00943 ± 0.0056
GGAGACCUUACAAUACAACCUACUACCUCA	0.146 ± 0.019	0.0117 ± 0.0048
GGAGACGAUACUAUACAACCUAGAUCCUCA	0.00708 ± 0.0033	0.00272 ± 0.0017
